We go through five compounds from PubChem BioAssay.

Test [1] is described as follows: yeast TOR pathway RPL19A-GFP modulators, primary screen, cell-based, S. cerevisiae, multiplex flow cytometry (AID 1862; in the data active means percent of DMSO control GFP below about 86%;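 further: lower values mimic rapamycin by blocking the RPL19A rise seen in DMSO cells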). The following applies: S. cerevisiae RPL19A-GFP strain, flow cytometry fluorescence, 3 h; at 10 µM; stronger effect = lower value.
Test [2] can be described thus: modulators of MEP2-GFP levels in yeast, primary screen, S. cerevisiae, multiplex flow cytometry (AID 1867;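 active means GFP response, as percent of the DMSO control, above the screen-wide mean plus 3 SD, about 139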;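 further: median GFP channel fluorescence of barcode-gated MEP2-GFP cells measured by flow cytometry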). The following applies: S. cerevisiae MEP2-GFP strain, 3 h, at 10 µM, stronger effect = higher value, 100% means same as DMSO wells.
The nature of test [3]: modulators of CIT2-GFP expression in yeast, primary screen, S. cerevisiae, GFP fusion, multiplex flow cytometry (AID 1870;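 active means percent response above a set limit, the screen-wide mean plus 3 SD, cut at about 130% in these data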;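 further: barcoded CIT2-GFP strain pooled with four other GFP strains with rapamycin as positive control; median GFP fluorescence per well over plate mean of DMSO wells so 100% = DMSO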). The settings on record: 3 h, at 10 µM, stronger effect = higher value.
The nature of test [4]: modulators of LAP4-GFP expression in yeast, primary screen, S. cerevisiae, multiplex flow cytometry (AID 1873;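 active means GFP signal, as percent of the solvent control, above the screen mean plus 3 SD, about 149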). The following applies: 3 h, at 10 µM, stronger effect = higher value.
The nature of test [5]: modulators of AGP1-GFP expression in yeast TOR pathway, primary screen, cell-based, multiplex flow cytometry, S. cerevisiae (AID 1887;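 active means GFP signal above the screen-wide mean plus 3 SD, that is over about 124.5% of the solvent control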;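 further: AGP1-GFP fusion strain of S. cerevisiae within a five-strain barcoded multiplex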). The following applies: 3 h, at 10 µM, stronger effect = higher value.
Test [6] can be described thus: inhibitors of CD8+ T cell-vesicle binding, pilot screen, LFA-1/ICAM-1 modulator project, MLPCN validation set, flow cytometry (AID 2523;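 active means response below a set limit, under 55% cells CD8-positive and vesicle-bound, and CD8 cells' 90th-percentile brightness under 279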;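 on vesicle binding response: mean PE anti-B7-1 fluorescence of CD8+ cells relative to row control; 100% = QL9-loaded vesicles with DMSO vehicle in the same plate row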). The settings on record: 2C mouse CD8+ T cells, at 7 µM, stronger effect = lower value; double positive events: measured here: CD8+/vesicle+ event percentage.
Test [7] concerns the target Integrin beta-1 (Homo sapiens) + Integrin alpha-4 (Homo sapiens) (UniProt P13612+P05556). The test is described as follows: inhibition of HUTS-21 binding to VLA-4, pilot screen, VLA-4 allosteric modulator project, U937 cells, HUTS-21 mAb, flow cytometry, validation set (AID 2674;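 active means inhibition above 50%, about 3 SD of the validation set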;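 further: antibody binding induced by the VLA-4 ligand LDV present at three times its Kd; 0% = LDV ligand with antibody and no compound and 100% = antibody without LDV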). The following applies: HUTS-21 LIBS mAb binding, at 6.7 µM, stronger effect = higher value, binding induced by LDV ligand.

A short description of test [8]: superoxide lowering in aged yeast cells, pilot screen, validation compound set (AID 2706;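 active means superoxide response below 65% of plate, a cut near 3 SD across the whole screen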;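 further: yeast exposed to compound for one week at 30 degrees C before staining; 100% = mean of all compound wells on the same plate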). The settings on record: S. cerevisiae aging, superoxide DHE fluorescence; at 10 µM; stronger effect = lower value.
Test [9] addresses Beta-adrenergic receptor kinase 1 (Homo sapiens) (UniProt P25098). The test is described as follows: GRK2 binders displacing RNA aptamer, biochemical, validation, human GRK2, bead flow cytometry (AID 488806). The settings on record: bead-bound GRK2, FAM-aptamer displacement, at 10 µM, stronger effect = higher value.
The target in test [10] is Beta-2 adrenergic receptor (Homo sapiens) (UniProt P07550). The test is described as follows: beta2AR agonists driving receptor internalization, pilot screen, cell-based, FAP fluorogen, flow cytometry, validation set (AID 504459;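 active means percent response above 42, roughly 3 SD of non-fluorescent test compounds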;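 further: agonist-driven loss of surface beta2AR via internalization measured by FAP dye flow cytometry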). The settings on record: Am2.2-beta2AR cells, FAP surface receptor flow cytometry; at 10 µM; stronger effect = higher value.
Sequence of Beta-2 adrenergic receptor (Homo sapiens) (P07550 whole entry, looked up): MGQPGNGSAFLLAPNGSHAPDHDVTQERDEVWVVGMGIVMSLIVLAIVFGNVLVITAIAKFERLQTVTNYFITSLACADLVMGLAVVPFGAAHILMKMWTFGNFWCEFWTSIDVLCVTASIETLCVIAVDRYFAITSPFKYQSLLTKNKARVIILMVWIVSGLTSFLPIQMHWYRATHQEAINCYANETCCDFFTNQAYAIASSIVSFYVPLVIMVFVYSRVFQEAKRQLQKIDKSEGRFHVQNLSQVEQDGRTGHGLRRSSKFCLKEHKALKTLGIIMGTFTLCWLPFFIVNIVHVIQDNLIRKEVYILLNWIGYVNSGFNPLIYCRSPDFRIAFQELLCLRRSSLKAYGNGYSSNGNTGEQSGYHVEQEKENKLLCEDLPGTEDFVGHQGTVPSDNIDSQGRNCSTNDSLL
The target of test [11] is AP-2 complex subunit beta (Homo sapiens) (UniProt P63010). The test is described as follows: inhibitors of arrestin peptide binding to AP2, pilot screen, biochemical, validation set, GST-AP2 beads, flow cytometry (AID 504541;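 active means inhibition above 54%, about 3 SD of non-fluorescent compounds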;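 further: AP2 carries R879A mutation and is captured from E. coli lysate; bead-bound FITC arrestin peptide fluorescence measuring arrestin peptide binding to AP2; 0% = DMSO wells and 100% = excess unlabeled arrestin peptide control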). The settings on record: FITC arrestin peptide, at 10 µM, stronger effect = higher value, AP2 beta2 appendage fragment, R879A mutant.
Sequence of AP-2 complex subunit beta (Homo sapiens) (P63010 whole entry, looked up, the tested form may be a part, one chain of several): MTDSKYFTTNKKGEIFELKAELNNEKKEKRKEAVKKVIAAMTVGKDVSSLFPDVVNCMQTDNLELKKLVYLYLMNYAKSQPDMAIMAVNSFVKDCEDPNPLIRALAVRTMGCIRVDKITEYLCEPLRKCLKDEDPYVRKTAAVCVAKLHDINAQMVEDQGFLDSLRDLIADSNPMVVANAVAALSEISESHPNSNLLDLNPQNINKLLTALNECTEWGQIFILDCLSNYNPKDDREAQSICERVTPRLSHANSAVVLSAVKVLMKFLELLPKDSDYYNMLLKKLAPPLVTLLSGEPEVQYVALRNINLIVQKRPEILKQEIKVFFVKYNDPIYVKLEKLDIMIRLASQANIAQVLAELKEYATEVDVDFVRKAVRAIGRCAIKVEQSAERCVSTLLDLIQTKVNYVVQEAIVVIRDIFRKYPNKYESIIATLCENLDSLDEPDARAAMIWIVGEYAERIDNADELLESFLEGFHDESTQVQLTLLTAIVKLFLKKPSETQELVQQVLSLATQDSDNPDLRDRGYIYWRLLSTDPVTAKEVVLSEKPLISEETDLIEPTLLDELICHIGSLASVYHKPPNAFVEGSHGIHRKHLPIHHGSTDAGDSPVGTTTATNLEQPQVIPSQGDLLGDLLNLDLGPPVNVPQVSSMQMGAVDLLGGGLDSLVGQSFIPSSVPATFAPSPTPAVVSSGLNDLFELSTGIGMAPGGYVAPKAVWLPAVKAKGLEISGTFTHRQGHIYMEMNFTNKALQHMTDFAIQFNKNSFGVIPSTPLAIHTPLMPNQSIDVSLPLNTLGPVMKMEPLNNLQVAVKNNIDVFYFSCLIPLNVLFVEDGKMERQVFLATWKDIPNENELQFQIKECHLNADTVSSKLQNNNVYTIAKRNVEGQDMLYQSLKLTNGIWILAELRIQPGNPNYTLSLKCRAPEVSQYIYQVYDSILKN
Test [12] in a line: yeast V-ATPase proton transport modulators, S. cerevisiae, pHLuorin, HTS validation (AID 504600; in the data active means response above about 15%;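 further: plate controls were DMSO for no effect and reference compound for full effect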). The following applies: S. cerevisiae pHLuorin cytosolic pH, at 10 µM, stronger effect = higher value.
Test [13] concerns anti-desmoglein-3 scFv antibody binding to human DSG3. The test is described as follows: inhibitors of anti-DSG3 scFv binding to DSG3, pilot screen, biochemical, validation compound set, bead-based, flow cytometry (AID 588368;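 active means binding below the plate cutoff, the plate median minus 3 SD, with a reading above zero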;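 further: signal is the median channel fluorescence of bead-bound GFP antibody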). The following applies: Protein G beads, DSG3-Fc, scFv-GFP binding, at 10 µM, stronger effect = lower value.
The nature of test [14]: inhibitors of fungal efflux pumps CDR1, CDR2, MDR1, pilot screen, validation compound set, multiplex, phenotypic (AID 588506;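 active means efflux inhibition above 0.42, the validation set average plus 4 SD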;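 further: Nile Red retained in cells so higher fluorescence means more efflux inhibition; 0 = negative control wells and 1 = enniatin B 25 µM full block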). The following applies: S. cerevisiae pump-expressing triplex, Nile Red efflux flow cytometry; at 10 µM; stronger effect = higher value; the pumps come from Candida albicans.
In test [15] the target is ATP-binding cassette sub-family B member 6 (Homo sapiens) (UniProt Q9NP58). The test is described as follows: ABCB6 transporter inhibitors, pilot screen, K562-ABCB6 cells, flow cytometry, validation set (AID 588550;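 active means inhibition above the screen-wide mean plus 3 SD, about 51%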;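 further: 0% = DMSO wells and 100% = benzethonium chloride 70 µM positive control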). The settings on record: K562-ABCB6 porphyrin accumulation, 1 h, at 10 µM, stronger effect = higher value.
Sequence of ATP-binding cassette sub-family B member 6 (Homo sapiens) (Q9NP58 whole entry, looked up): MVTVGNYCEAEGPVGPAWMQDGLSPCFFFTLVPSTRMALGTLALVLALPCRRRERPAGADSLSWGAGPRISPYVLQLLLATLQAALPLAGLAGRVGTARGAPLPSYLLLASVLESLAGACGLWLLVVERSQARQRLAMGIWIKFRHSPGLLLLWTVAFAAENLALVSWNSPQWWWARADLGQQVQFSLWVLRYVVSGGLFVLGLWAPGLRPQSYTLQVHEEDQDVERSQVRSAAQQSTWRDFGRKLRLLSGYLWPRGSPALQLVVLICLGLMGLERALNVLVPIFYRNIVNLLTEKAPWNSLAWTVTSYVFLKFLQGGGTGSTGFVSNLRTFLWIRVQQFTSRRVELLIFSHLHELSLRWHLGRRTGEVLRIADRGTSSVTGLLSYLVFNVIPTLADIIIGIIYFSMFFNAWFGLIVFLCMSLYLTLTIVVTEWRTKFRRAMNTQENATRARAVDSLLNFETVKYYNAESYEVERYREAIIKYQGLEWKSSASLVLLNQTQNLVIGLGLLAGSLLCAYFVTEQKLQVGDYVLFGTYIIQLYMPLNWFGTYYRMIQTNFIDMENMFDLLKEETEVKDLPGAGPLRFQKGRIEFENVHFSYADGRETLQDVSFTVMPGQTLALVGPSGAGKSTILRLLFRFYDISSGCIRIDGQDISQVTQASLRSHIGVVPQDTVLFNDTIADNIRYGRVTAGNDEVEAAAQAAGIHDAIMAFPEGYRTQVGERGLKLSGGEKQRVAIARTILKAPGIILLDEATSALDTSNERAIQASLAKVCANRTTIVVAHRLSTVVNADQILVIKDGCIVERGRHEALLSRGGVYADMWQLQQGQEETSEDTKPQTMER
Test [16] is described as follows: promoters of myeloid differentiation in arrested cells, primary screen, cell-based, GFP/MAC1 double positive, flow cytometry, validation set (AID 588685;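 active means differentiation response of at least 50%, scaled between solvent and reference control, from cells with both markers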;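 further: compound exposure lasts four days before antibody staining and flow analysis; 0% = DMSO wells and 100% = 5 µM fulvestrant positive control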). The following applies: ER-HoxA9 marrow cells, stronger effect = higher value, normalized: vehicle 0, fulvestrant 100.

Records with an inconclusive call do not appear. The source made the active and inactive calls.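 How the source made its calls, unless noted: active means aptamer binding inhibition above 30%, about 3 SD of noise from non-fluorescent compounds; inactive means inhibition at or below 30%.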

Sequence of Beta-adrenergic receptor kinase 1 (Homo sapiens) (P25098 whole entry, looked up): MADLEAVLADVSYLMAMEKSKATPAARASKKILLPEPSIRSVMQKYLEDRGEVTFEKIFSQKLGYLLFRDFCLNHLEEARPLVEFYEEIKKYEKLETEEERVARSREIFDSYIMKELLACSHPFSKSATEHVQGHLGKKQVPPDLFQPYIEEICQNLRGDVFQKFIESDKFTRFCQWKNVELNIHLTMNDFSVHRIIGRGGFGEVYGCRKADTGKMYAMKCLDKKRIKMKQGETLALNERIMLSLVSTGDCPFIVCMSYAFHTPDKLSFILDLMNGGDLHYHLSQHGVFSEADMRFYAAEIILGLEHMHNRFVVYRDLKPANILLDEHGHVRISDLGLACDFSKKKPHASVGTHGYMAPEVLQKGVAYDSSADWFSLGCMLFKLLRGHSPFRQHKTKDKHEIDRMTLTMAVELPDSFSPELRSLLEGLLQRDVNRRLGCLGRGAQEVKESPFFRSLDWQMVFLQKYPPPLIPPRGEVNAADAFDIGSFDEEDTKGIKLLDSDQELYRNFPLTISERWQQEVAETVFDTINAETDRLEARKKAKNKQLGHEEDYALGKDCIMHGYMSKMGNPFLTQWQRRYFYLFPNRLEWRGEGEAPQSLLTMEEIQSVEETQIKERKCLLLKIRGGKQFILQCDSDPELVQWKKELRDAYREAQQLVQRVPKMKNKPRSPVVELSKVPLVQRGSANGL
Sequence of Integrin beta-1 (Homo sapiens) + Integrin alpha-4 (Homo sapiens) (P05556 whole entry, looked up): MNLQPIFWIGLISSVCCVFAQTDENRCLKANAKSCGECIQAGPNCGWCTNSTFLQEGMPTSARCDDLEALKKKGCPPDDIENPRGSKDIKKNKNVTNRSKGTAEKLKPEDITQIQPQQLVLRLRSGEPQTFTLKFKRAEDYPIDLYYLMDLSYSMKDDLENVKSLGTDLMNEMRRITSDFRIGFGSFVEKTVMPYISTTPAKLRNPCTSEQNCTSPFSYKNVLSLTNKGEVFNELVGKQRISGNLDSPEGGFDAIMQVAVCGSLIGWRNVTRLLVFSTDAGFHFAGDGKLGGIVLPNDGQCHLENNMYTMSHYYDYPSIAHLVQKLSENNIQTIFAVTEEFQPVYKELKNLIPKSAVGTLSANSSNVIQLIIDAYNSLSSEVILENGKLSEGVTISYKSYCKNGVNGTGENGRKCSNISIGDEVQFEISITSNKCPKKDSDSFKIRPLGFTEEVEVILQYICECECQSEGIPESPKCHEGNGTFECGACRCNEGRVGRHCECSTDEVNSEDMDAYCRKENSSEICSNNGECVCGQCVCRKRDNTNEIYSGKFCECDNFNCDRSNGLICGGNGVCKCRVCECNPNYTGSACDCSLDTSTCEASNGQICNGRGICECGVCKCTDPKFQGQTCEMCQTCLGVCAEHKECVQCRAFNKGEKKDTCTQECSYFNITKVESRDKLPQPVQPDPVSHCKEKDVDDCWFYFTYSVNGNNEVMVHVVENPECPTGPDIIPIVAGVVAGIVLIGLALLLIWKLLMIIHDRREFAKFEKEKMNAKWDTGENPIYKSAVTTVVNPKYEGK
Sequence of Integrin beta-1 (Homo sapiens) + Integrin alpha-4 (Homo sapiens) (P13612 whole entry, looked up): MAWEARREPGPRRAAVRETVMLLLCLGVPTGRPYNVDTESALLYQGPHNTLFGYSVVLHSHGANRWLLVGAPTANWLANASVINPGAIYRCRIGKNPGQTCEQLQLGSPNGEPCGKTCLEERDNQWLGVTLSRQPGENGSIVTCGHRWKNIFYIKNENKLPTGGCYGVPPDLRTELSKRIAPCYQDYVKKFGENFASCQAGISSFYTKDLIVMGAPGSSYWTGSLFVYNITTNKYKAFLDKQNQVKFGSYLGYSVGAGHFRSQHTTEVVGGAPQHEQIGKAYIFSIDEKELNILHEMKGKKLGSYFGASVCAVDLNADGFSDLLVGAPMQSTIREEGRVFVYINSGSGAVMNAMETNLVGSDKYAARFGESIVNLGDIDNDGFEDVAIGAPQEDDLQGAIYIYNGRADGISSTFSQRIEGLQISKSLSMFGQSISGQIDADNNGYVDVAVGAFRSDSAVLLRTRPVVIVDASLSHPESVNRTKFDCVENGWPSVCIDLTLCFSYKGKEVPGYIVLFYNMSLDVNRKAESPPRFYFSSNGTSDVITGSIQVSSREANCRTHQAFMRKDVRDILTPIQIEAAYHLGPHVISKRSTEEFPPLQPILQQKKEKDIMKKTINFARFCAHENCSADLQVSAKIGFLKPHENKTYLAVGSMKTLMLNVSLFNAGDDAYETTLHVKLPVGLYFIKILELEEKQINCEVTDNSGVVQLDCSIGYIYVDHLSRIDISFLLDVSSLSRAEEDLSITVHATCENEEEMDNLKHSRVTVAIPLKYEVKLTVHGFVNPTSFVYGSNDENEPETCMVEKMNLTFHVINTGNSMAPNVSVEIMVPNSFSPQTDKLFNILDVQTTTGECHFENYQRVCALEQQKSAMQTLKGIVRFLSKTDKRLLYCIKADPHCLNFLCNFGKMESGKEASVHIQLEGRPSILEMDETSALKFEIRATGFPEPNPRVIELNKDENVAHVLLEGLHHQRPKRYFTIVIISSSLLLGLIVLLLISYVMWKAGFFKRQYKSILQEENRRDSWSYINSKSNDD

For the compound `Cc1cc(Cl)cc2c1NC(=O)[C@]21[C@@H]2C(=O)N(Cc3ccccc3)C(=O)[C@@H]2[C@@H]2CCCN21`, the percent of DMSO control GFP in test [1] was 96.2% (inactive). For the same compound, the GFP response vs DMSO in [2] is 95.7% (inactive); in test [4], 102% (inactive). The percent response of DMSO control in test [3] is 90.5% (inactive). The GFP response, % of DMSO in test [5] was 99.6% (inactive). The double positive events in test [6] was determined as 63.7%. The vesicle binding response in test [6] is 154% (inactive). The inhibition in test [7] was -232% (inactive); in test [11], -2.45% (inactive); in test [15], -22% (inactive). Further, in test [8], the superoxide response (% of plate) was 95.7% (inactive). Also, the aptamer binding inhibition in test [9] is 6% (inactive). In addition, the response in test [10] was -4.55% (inactive); in test [12], 3.96% (inactive). Also, the binding (% of control) in test [13] is 104% (inactive). Moreover, the efflux inhibition (fraction of control) in [14] is 0.08 (inactive). Besides, in test [16], the differentiation response is -14.8% (inactive).
As for `CN(C)c1ccc(CNCCC(Cc2ccccc2)c2ccco2)cc1` (stereo not given), the percent of DMSO control GFP in test [1] was 101% (inactive). Also, the GFP response vs DMSO in test [2] was 93.5% (inactive); in test [4], 89.4% (inactive). In addition, in [3], the percent response of DMSO control was 108% (inactive). Moreover, the GFP response, % of DMSO in test [5] is 101% (inactive). In [6], this compound showed a double positive events of 58.2%. Besides, the vesicle binding response in test [6] was 31.1% (inactive). In addition, the values for the inhibition in [7], in test [11] and in test [15] were 1.12% (inactive), -16.6% (inactive) and 4% (inactive), respectively. The superoxide response (% of plate) in test [8] is 92.3% (inactive). Also, the aptamer binding inhibition in test [9] is -4% (inactive). Besides, the response in [10] is 9.55% (inactive); in test [12] it was 2.43% (inactive). For the same compound, the binding (% of control) in [13] is 105% (inactive). Besides, the efflux inhibition (fraction of control) in test [14] is 0.17 (inactive). Besides, the differentiation response in test [16] is -5.68% (inactive).
With `O=C1C(Cc2ccccc2)NC(=S)N1c1ccccc1` (stereo not given), in [1], the percent of DMSO control GFP was 96.1% (inactive). Further, the GFP response vs DMSO in test [2] was 105% (inactive); in test [4], 115% (inactive). In addition, the percent response of DMSO control in [3] was 92% (inactive). Besides, the GFP response, % of DMSO in test [5] was 99.4% (inactive). Moreover, the double positive events in [6] is 60.7%. Also, the vesicle binding response in test [6] was 179% (inactive). Further, the results for the inhibition in [7], in [11] and in test [15] were -14.1% (inactive), -7.42% (inactive) and 9% (inactive), respectively. Besides, the superoxide response (% of plate) in test [8] was 98.2% (inactive). The aptamer binding inhibition in [9] was 5% (inactive). Moreover, the response in [10] was -16.9% (inactive); in [12], 13.2% (inactive). For the same compound, the binding (% of control) in test [13] was 98.7% (inactive). For the same compound, in test [14], the efflux inhibition (fraction of control) is -0.24 (inactive). In [16], the differentiation response was -28% (inactive).
For the compound `O=C1c2ccccc2N2C(=O)c3ccccc3C2N1Cc1ccco1` (stereo not given), in test [1], the percent of DMSO control GFP is 104% (inactive). Besides, the GFP response vs DMSO in [2] is 104% (inactive); in test [4], 103% (inactive). In addition, the percent response of DMSO control in [3] was 110% (inactive). Besides, the GFP response, % of DMSO in test [5] was 89.8% (inactive). Further, the double positive events in test [6] worked out at 61%. For the same compound, the vesicle binding response in test [6] is 140% (inactive). Moreover, the inhibition in test [7] is -2.43% (inactive); in [11], -5.51% (inactive); in test [15] it was -8% (inactive). Moreover, the superoxide response (% of plate) in [8] was 95.6% (inactive). The aptamer binding inhibition in [9] is 0% (inactive). The response in [10] is -16.2% (inactive); in test [12], -3.39% (inactive). Moreover, in test [13], the binding (% of control) was 99.6% (inactive). Moreover, the efflux inhibition (fraction of control) in [14] was 0.03 (inactive). Further, in [16], the differentiation response was -1.65% (inactive).
For `O=C(/C=C/c1ccco1)Nc1ccccc1C(=O)O`, the percent of DMSO control GFP in test [1] was 98.1% (inactive). Also, the GFP response vs DMSO is 105% (inactive) in [2] and 94.8% (inactive) in test [4]. The percent response of DMSO control in test [3] is 107% (inactive). Also, the GFP response, % of DMSO in [5] was 109% (inactive). In addition, the double positive events in test [6] was 65.9%. The vesicle binding response in test [6] was 205% (inactive). Moreover, the inhibition in test [7] is -31.9% (inactive); in test [11] it was -15.5% (inactive); in test [15], -11% (inactive). Moreover, in test [8], the superoxide response (% of plate) was 124% (inactive). The aptamer binding inhibition in test [9] is 11% (inactive). The values for the response in test [10] and in test [12] were 5.64% (inactive) and 3.27% (inactive), respectively. For the same compound, the binding (% of control) in [13] is 105% (inactive). Besides, the efflux inhibition (fraction of control) in [14] is -0.3 (inactive). Further, the differentiation response in test [16] is 23.2% (inactive).
